SARS PLP yeast: qHTS of Yeast-based Assay for SARS-CoV PLP. S. cerevisiae expressing SARS-CoV PLpro, growth rescue. Potency, µM (doses to about 32.9 µM), for inactives: at the highest dose activity, positive = growth rescue, actives largely listed as activators. 330,000 compounds, 0.19% hits. AID 485353, 2010; calls by dose curve; note: 0% is about no effect; nearly all actives have a fitted effect of over 55% in size
Pf growth 96h: Primary qHTS for delayed death inhibitors of the malarial parasite plastid, 96 hour incubation; AID 504834, 2011; 320,000 compounds, 6.9% hits; Potency, µM (titrated, usually from 28.7 µM), for inactives: at the highest dose activity change, negative = inhibition, usual class: inhibitors; P. falciparum luciferase reporter growth, 96 h; note: % is set by controls: 0 for no effect and ±100 for the full control effect
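Delayed-death screen, second-generation endpoint: infected erythrocytes, 2% hematocrit, 0.05% parasitemia final; 96 hours at 37 C, 5% CO2; luciferase detection reagent; luminescence decrease equals reduced growth.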
RE007 growth inh: qHTS Assay for Inhibitors of the HIV-1 protein Vpr; S. pombe RE007 Vpr strain, BacTiter-Glo ATP luminescence, 24 h; AID 651644, 2012; 360,000 compounds, 0.21% hits; Potency, µM (top dose mostly 92.2 µM), for the others: top-dose activity change, negative = less growth, actives largely listed as inhibitors; active = well fitted falling curve with a large enough effect; inconclusive = small, poorly fitted or top-dose-only effect; inactive = no such curve, though single readings can be large or run the other way; note: % is set by controls: 0 for no effect and ±100 for the full control effect; nearly all actives have a fitted effect of over 50% in size
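Fission yeast strain RE007, carrying one chromosomally integrated HIV-1 vpr copy, was seeded at OD 0.01 in PMG+AL medium with 23 nL pinned compound. After 24 h at 30 °C and 99% humidity, viability was read by BacTiter-Glo luminescence.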
Pf growth 48h: Primary qHTS for delayed death inhibitors of the malarial parasite plastid, 48 hour incubation | P. falciparum luciferase growth in erythrocytes, 48 h | Potency, µM (series often up to 28.7 µM), without a hit: top-dose activity change, negative = inhibition, hits mostly inhibitors | 310,000 compounds, 5.9% hits | AID 504832, 2011; note: % is set by controls: 0 for no effect and ±100 for the full control effect
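First compound was added to culture medium, then infected red cells at 0.1% parasitemia and 2% hematocrit (final). After incubation at 37 C under 5% CO2, luciferase detection reagent was dispensed and light output recorded.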
NS1 function inh: qHTS Assay for Inhibitors of Influenza NS1 Protein Function | Potency, µM (series often up to 46.1 µM), for inactives: at the top dose activity, positive = more growth | 270,000 compounds, 0.4% hits | AID 2326, 2010; calls by dose curve; note: actives are rising curves; nearly all actives have a fitted effect of over 50% in size
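OD600 was taken as the measure of yeast growth restored by compound in an NS1-expressing S. cerevisiae strain. Cells had been washed out of glucose medium and diluted 1:100 into galactose -URA medium, pH 6.0.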
The depositor's hits bear a star; ? = inconclusive; / = not tested or not shown; [ ] = another dose, or the depositor's remark. An excerpt weighted towards active compounds, which were near 9.5% of everything screened. Unless noted, calls come from the whole dose curve; as a rule, active = well fitted inhibition curve with a large enough effect; inconclusive = small, poorly fitted or top-dose-only effect, or another doubt; inactive = no such curve, though single readings can be large or run the other way. Potency is the fitted concentration of half-maximal effect.

SMILES	SARS PLP yeast	Pf growth 96h	RE007 growth inh	Pf growth 48h	NS1 function inh
CCc1c(O)nc(SCC(=O)N2CCc3cc(OC)c(OC)cc3[C@@H]2C)[nH]c1=O	-6.6%	?	2.9%	?	-0.5%
CCCC(=O)Nc1ccc(S(=O)(=O)N2CCC(c3nc4ccccc4[nH]3)CC2)cc1	-5.4%	5.22µM*	-28.4%	13.1µM*	/
CCOc1ccc(S(=O)(=O)N(CC)CC)cc1NC(=O)CSCc1c(C)noc1C	0.9%	?	-4.3%	?	/
FC(F)Sc1ccc(NC2=NCCCCC2)cc1	-0.5%	30.3%	-0.4%	14.0%	-0.2%
COc1ccc(N(CC(=O)NC2CCCC2)C(=O)CCC(=O)Nc2nc(C)cs2)cc1OC	6.0%	?	4.6%	?	-4.9%
CC1(c2ccccc2)CC(C)(C)N2C(=O)Cc3cccc1c32 (stereo unspecified)	-2.7%	41.9%[5.75 µM]	-1.7%	14.7µM*	/
CC(C)c1nc(SCC(=O)Nc2ccc(N(C)C)cc2)c2ccccc2n1	-0.1%	26.9%	-1.6%	11.7µM*	16.3%
CCSc1nc2sc3c(c2c(=O)n1-c1ccccc1)CCN(C)C3	-1.9%	81.6%	-13.5%	3.29µM*	-7.1%
Cc1cc(=O)oc2cc(NC(=O)C(C)N3C(=O)C4CCCCC4C3=O)ccc12 (stereo unspecified)	-15.9%	-24.7%	2.5%	-5.0%	/
CC(Sc1nnc(-c2cccnc2)n1N)C(=O)Nc1ccc2c(c1)OCCO2 (stereo unspecified)	-1.2%	76.7%	0.7%	5.9%	/
COc1ccc(-c2nnc(SCC(=O)O)n2Cc2ccccc2)cc1	8.8%	7.38µM*	-1.3%	6.1%	-25.7%
CCc1ccc([C@@H]2C[C@H]3[C@@H](CN2S(=O)(=O)c2ccc(C)cc2)C(=O)C[C@@H](c2ccc(C)cc2)N3S(=O)(=O)c2ccc(C)cc2)cc1	/	/	6.1%	/	/
O=C(CNC(=O)C1(c2ccccc2)CC1)Nc1ccc(F)c(F)c1	10.8%	21.1%	-1.9%	4.7%	/
CCOc1ccccc1NC(=O)CN(c1ccc(OC)cc1)S(=O)(=O)c1c(C)[nH]c(=O)[nH]c1=O	0.8%	-1.1%	4.4%	?	6.2%
Nc1nc(Cl)nc2c1ncn2[C@@H]1O[C@H](CO)[C@H](O)C1F (stereo partly specified)	/	-17.1%	/	-6.7%	/
CN1/C(=C\C=N\NC(=O)c2ccc(O)cc2)C(C)(C)c2ccccc21	10.0%	?	-12.6%	-6.0%	-1.7%
CC1(Cc2ccc(C(F)(F)F)o2)C(=O)Nc2cc(-c3ccc(F)cc3F)ccc21 (stereo unspecified)	/	/	-24.6%	/	/
CC(C)C[C@H]1COc2cc(N3CC[C@H](O)C3)ccc2S(=O)(=O)N1	/	/	6.6%	/	/
CC(C)(C)c1ccc(C(=O)NCC2CCCN2S(=O)(=O)c2ccccc2)cc1 (stereo unspecified)	-8.1%	13.1µM*	13.9%	9.28µM*	/
CCc1nc2oc3cc(OC)ccc3c(=O)c2c(=O)n1Cc1ccco1	2.2%	?	5.3%	11.7µM*	-16.5%
O=C(N[C@@]1(C(=O)O)C[C@@H]1c1ccccc1)c1ccccc1	/	/	/	/	-5.2%
Cc1ccc(S(=O)(=O)c2c(COC(=O)c3ccccc3Cl)c(-c3ccccc3)nn2C)cc1	-8.4%	6.57µM*	4.8%	/	16.8%
O=C(NC1CCCCC1)C(c1ccccc1)N(Cc1ccco1)C(=O)Cn1cnc2ccccc21 (stereo unspecified)	3.3%	81.3%	-9.0%	3.7µM*	-17.6%
O=C(CC1C(=O)N(c2ccc(Cl)cc2)C(=S)N1CCc1ccncc1)Nc1ccc(F)cc1 (stereo unspecified)	-7.3%	?	-3.3%	?	16.9%
CCCCCCCn1c2c(c(=N)c3ccccc31)CCC2	-5.8%	21.4%	?	0.928µM*	-34.3%
SMILES	SARS PLP yeast	Pf growth 96h	RE007 growth inh	Pf growth 48h	NS1 function inh
COCCCNC(=S)N1CCN(C(c2ccccc2)c2ccccc2)CC1	13.8%	-7.6%	5.3%	13.1µM*	-9.2%
CCOc1cc(S(=O)(=O)N(CC)CC)c(OCC)cc1-n1cnnn1	4.5%	-1.8%	4.6%	0.8%	-5.0%
CCc1c(C)[nH]c2ccccc2c1=O	?	101.7%	5.6%	1.65µM*	-40.0%
CCOc1cc2c3c(c1)C1(C(=O)N3C(C)(C)C=C2C)C(C#N)=C(N)Oc2cc(O)ccc21 (stereo unspecified)	-2.8%	/	9.6%	4.65µM*	-43.6%
CC1Nc2ncnc(N3CCN(c4ccccc4)CC3)c2N(Cc2ccc(Cl)cc2)C1=O (stereo unspecified)	5.6%	13.1µM*	-0.7%	8.28µM*	/
CN(Cc1nc2c(s1)CCCC2)C(=O)CCc1nnc(-c2ccccc2)o1	1.1%	9.28µM*	-2.5%	30.2%	-3.0%
